Potency data for 40 compounds are collected here from PubChem BioAssay (NCATS).

Results filed as inconclusive are left out. A call without a number means that no potency is given here. Calls of active or inactive are those of the source. The call rests on the fitted dose curve; in most records, active means well fitted cell-killing curve with a large enough effect; inconclusive means small, poorly fitted or top-dose-only effect; inactive means flat fitted curve, though single readings scatter.
Potency means the concentration at half of the fitted maximal effect.

A short description of this assay: Quantitative highthroughput screen to assess conditional lethalithy of NOMO1 cells grown in RPMI1640 with dialyzed fetal bovine serum (RPMI+ds) (AID 1963877). Further: nearly all actives have a fitted effect of over 30% in size. The conditions noted are these: NOMO1 in RPMI+dialyzed FBS viability, ATP luminescence, 48 h; series mostly up to 45.8 µM. From the text: Assay Provider: Jason Cantor Ph.D.
Department of Biochemistry
University of Wisconsin-Madison, Madison, WI, USA
Chemical screening studies have identified drug sensitivities across hundreds of cancer cell lines but most putative therapeutics fail to translate. Discovery and development of drug candidates in models that more accurately reflect nutrient levels in human blood is a major challenge. Here we performed high-throughput screens in conventional versus Human Plasma-Like Medium (HPLM) to identify compounds that were "missed" when screening using the artificial culture condition. Sets of conditional anticancer compounds spanned phases of clinical development and included non-oncology drugs were assessed. […] We also traced conditional phenotypes for several chemotherapeutics to availability of HPLM-specific metabolites and confirmed others for compounds whose reported targets are encoded by nonessential genes. Our findings establish generalizable strategies for exploiting conditional lethality in HPLM to reveal therapeutic candidates and mechanisms of action in cancer cells.
Described herein are the results of each viability screens against three cell lines: NOMO1 (an acute myeloid leukemia cell line); P12-Ichikawa (a T-cell acute lymphoblastic leukemia); and SEM (a B-cell ALL). Each assay was screened using 3 different cell culture media: homemade human plasma-Like medium with 10% dialyzed fetal bovine serum (HPLM+ds); RPMI1640 with 10% untreated FBS and 5mM glucose (RPMI+s); and RPMI1640 with 10% dialyzed fetal bovine serum and 5 mM glucose (RPMI+ds).
PROTOCOL TABLE (as described by Inglese J, Shamu CE and Guy RK. 2007)
SEQUENCE No. (e.g., 1, 2, 3, etc.); […] (e.g., Cells, Incubation, Reagent, etc.); VALUE and DESCRIPTION.
1; Cells; 5 uL; white, solid bottom 1536-well Greiner assay plate.
2; Compounds; 23 nL; Kalypsis pin tool (Wako USA) equipped with a 1536-well pin head to transfer to the assay plates.
3; Incubation; 48 hours; 37C incubation.
4; Reagent; 3 uL; CellTiter Glo (Promega).
5; Incubation; 5 min, room temperature
6; Detection; Luminescence, Viewlux PerkinElmer.
NOTES (numbers refer to Sequence numbers above)
1. Briefly, 5 ul of cell reagent was dispensed using a Multidrop Combi Dispenser. The NOMO1 and SEM cells were plated at 500 cells/well and the P12-Ichikawa line at 1000 cells/well.
2. After seeding the cells, 23 nL of MIPE 4.1 library compounds (in DMSO) were added to each plate using a Kalypsys 1536 Pintool dispenser. Bortezomib at final concentration of […] and DMSO were added to each plate as positive and negative controls respectively. For each screen, MIPE 4.1 compounds were added over an eleven-point concentration range […] in 3-fold dilutions.
3. Each plate was covered with a stainless steel gasketed lid to prevent evaporation and incubated for 48 hour at 37C, 95% relative humidity, and 5% CO2.
4-5. Three microliter CellTilter-GloTM luminescent substrate mix (Promega) reagent was added to the assay plate and incubated at room temperature for 5 min.
6. The luminescence signal was measured using a ViewLux (PerkinElmer) multiplate reader with a 2 second exposure time per plate. Data for each compound were normalized as percent viability such that measurements for DMSO and the empty well controls in each plate were defined as 100% and 0%, respectively.
As for `CC(C)(O)C=CC(=O)[C@](C)(O)[C@H]1[C@H](O)C[C@]2(C)[C@@H]3CC=C4[C@@H](C=C(O)C(=O)C4(C)C)[C@]3(C)C(=O)C[C@@]12C`, the Potency was 166 nM (active).
Take `CC1=NN=C(c2ccc(N)cc2)c2cc3c(cc2C1)OCO3`: the Potency entry was “inactive”.
Consider `CC(C)N(CCNC(=O)CN1CCCC1=O)C(C)C`, for which the Potency result was “inactive”.
In the case of `C[C@](O)(CS(=O)(=O)c1ccc(F)cc1)C(=O)Nc1ccc(C#N)c(C(F)(F)F)c1`, the Potency entry was “inactive”.
On to `COc1cc2cc(c1Cl)N(C)C(=O)C[C@H](OC(=O)C(C)C)[C@]1(C)O[C@H]1[C@H](C)[C@@H]1C[C@@](O)(NC(=O)O1)[C@H](OC)C=CC=C(C)C2`, for which the Potency result is “inactive”.
Turning to `O=C1C=CC[C@@H]2[C@H]3CCCN4CCC[C@@H](CN12)[C@@H]34`, the Potency result is “inactive”.
In the case of `CC(O)=C(C#N)C(=O)Nc1cc(Br)ccc1Br` it was “inactive”; in that of `CC(=CCCC1=CCC(C2=CC(=O)OC2O)OC1O)CCC1=C(C)CCCC1(C)C` (stereo not given), “inactive”; in that of `CC[C@H]1C=CC=CC[C@@H](C)[C@H](O)[C@@](C)(O)C(=O)[C@@H](C)[C@H](O)[C@@H](C)C(=O)[C@@H](C)[C@H](O)[C@@H](C)C=CC(=O)O[C@@H]2[C@@H](C)[C@H](CC1)O[C@]1(CC[C@H](C)[C@H](C[C@@H](C)O)O1)[C@H]2C`, 4690 nM (active).
Turning to `C#CCN(C)[C@H](C)Cc1ccccc1`, the Potency result was “inactive”.
On to `CC[C@@H]1[C@@H](C)O[C@@](O)([C@@H](C)[C@H](O)[C@H](C)[C@H]2OC(=O)C=CC=C[C@@H](C)[C@@H]([C@@H](C)[C@@H](O)[C@H](C)[C@@]3(O)C[C@H](O[C@H]4C[C@H](O)[C@H](O)[C@H](C)O4)[C@H](CC)[C@@H](C)O3)OC(=O)C=CC=C[C@@H]2C)C[C@H]1O[C@H]1C[C@H](O)[C@H](O)[C@H](C)O1`, for which the Potency is 2640 nM (active).
In the case of `Cc1ncc(OC[C@@]2(c3cccc(F)c3)C[C@H]2C(=O)Nc2ccc(F)cn2)c(C)n1` it was “inactive”.
In the case of `CC(=O)O[C@@]12CO[C@H]1C[C@H](O)[C@@]1(C)C(=O)[C@H](O)C3=C(C)[C@@H](O)C[C@@](O)([C@@H](OC(=O)c4ccccc4)[C@@H]21)C3(C)C`, the Potency is 13200 nM (active).
On to `O=P1(NCCCl)OCCCN1CCCl` (stereo not given), for which the Potency entry is “inactive”.
As for `CN1C(=O)COc2c(C(=O)NC3CN4CCC3CC4)cc(Cl)cc21` (stereo not given), the Potency entry is “inactive”.
In the case of `C#C[C@]1(O)C=C[C@@H]2[C@@H]3CCC4=CC(=O)CC[C@@H]4[C@H]3CC[C@@]21CC` it was “inactive”; in that of `C[C@@H]1CC[C@H]2[C@@H](C)C(=O)O[C@@H]3O[C@@]4(C)CC[C@H]1[C@]32OO4`, “inactive”; in that of `CC1=C(O)C(=O)C=C2C1=CC=C1[C@@]2(C)CC[C@@]2(C)[C@@H]3C[C@](C)(C(=O)O)CC[C@]3(C)CC[C@]12C`, 2640 nM (active).
In the case of `C[C@]12CC[C@H]3[C@@H](CCC4=CC(=O)CC[C@@]43C)[C@H]1CC[C@H]2O` it was “inactive”.
On to `CCOC(=O)c1c(C(C#N)=CN)c2ccc(Cl)c(Cl)c2n1C`, for which the Potency entry is “inactive”.
For the compound `COC(=O)[C@@H](N)CCCN=C(N)N[N+](=O)[O-]`, the Potency entry was “inactive”.
As for `Cc1[nH]nc2ccc(-c3cncc(OC[C@@H](N)Cc4c[nH]c5ccccc45)c3)cc12`, the Potency was 743 nM (active).
In the case of `Clc1ccccc1C(c1ccccc1)(c1ccccc1)n1cccn1` it was “inactive”.
Regarding `C[C@@H]1O[C@@H](O[C@@H]2C=C3CC[C@@H]4[C@@H](CC[C@]5(C)[C@H](c6ccc(=O)oc6)CC[C@@]45O)[C@@]3(C)CC2)[C@H](O)[C@H](O)[C@H]1O`, the Potency is 46.9 nM (active).
On to `NCC1(CC(=O)O)CCCCC1`, for which the Potency result was “inactive”.
`C[C@H]([C@H](O)CCC(C)(C)O)[C@H]1CC[C@@]2(O)C3=CC(=O)[C@@H]4C[C@@H](O)[C@@H](O)C[C@]4(C)[C@@H]3CC[C@]12C`: the Potency entry is “inactive”.
For `CC(C)(C)c1cc(C=C(C#N)C#N)cc(Br)c1O`, the Potency result is “inactive”.
In the case of `COC1(CS(=O)c2ccccc2)CCN(CCc2c[nH]c3ccc(F)cc23)CC1` (stereo not given) it was “inactive”.
As to `C[C@]12CC[C@H]3[C@@H](CCC4=CC(=O)CC[C@@]43C)[C@H]1CC[C@H]2OC(=O)CCC1CCCC1`, the Potency result was “inactive”.
For the compound `Cc1ccccc1-n1c(Cn2ncc3c(N)ncnc32)nc2cccc(C)c2c1=O`, the Potency was 833 nM (active).
Regarding `Cc1cc(SCc2sc(-c3ccc(C(F)(F)F)c(F)c3)nc2C)ccc1OCC(=O)O`, the Potency entry was “inactive”.
With `CC(C)(O)C(=O)Nc1ccc([N+](=O)[O-])c(C(F)(F)F)c1`, the Potency is 1870 nM (active).
As for `COc1ccc2c(c1OC)CN1CCc3cc4c(cc3C1C2)OCO4` (stereo not given), the Potency was 1660 nM (active).
For `N[C@@H](Cc1ccc(N(CCCl)CCCl)cc1)C(=O)O`, the Potency was 9350 nM (active).
Take `COC[C@H]1OC(=O)c2coc3c2[C@@]1(C)C1=C(C3=O)C2CCC(=O)[C@@]2(C)C[C@H]1OC(C)=O` (stereo not given in full): the Potency entry is “inactive”.
`O=C(NCC1CCOCC1)c1cnc(Nc2ccc(Cl)cc2Cl)nc1C(F)(F)F`: the Potency result was “inactive”.
For the compound `CC(NC(C)(C)C)C(=O)c1cccc(Cl)c1` (stereo not given), the Potency result was “inactive”.
In the case of `CN[C@@H]1Cc2cccc3[nH]c(=O)n(c23)C1` it was “inactive”.
On to `COc1cccc2c1[C@]13CCN(CC4CC4)[C@H](C2)[C@]1(OC)CCC(=O)C3`, for which the Potency entry is “inactive”.
In the case of `CSCC[C@@H](NC(=O)[C@@H](Cc1ccccc1)NC(=O)CNC(=O)CNC(=O)[C@@H](N)Cc1ccc(O)cc1)C(=O)O` it was “inactive”.
